The source of these data is PubChem BioAssay AID434959 (Broad Institute, 2010).

Each structure is given as a SMILES string. The campaign covered roughly 30,000 compounds. About 110 (0.37%) were called active.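 How the source made its calls: active means delta delta Cp rounded down to an integer at or above 3, about 3 SD of DMSO wells; inactive means the rest.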 For the sample, actives were picked, then their nearest neighbours and some compounds at random.

The assay is described as follows: YB-1 transcript reduction by qRT-PCR – cell-based, fluorescence, primary screen (AID 434959).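 Further: higher means less YB-1 transcript or more CDIP transcript relative to DMSO.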 The settings on record: U2OS, qRT-PCR YB-1 vs CDIP delta delta Cp, 16 h; hits give high values; zero = DMSO, each unit about twofold. Background: Quantitative PCR measures a nucleic acid by following its amplification.
Turning to `C[C@H]1CN([C@@H](C)CO)C(=O)Cc2cc(NC(=O)Cc3ccccc3)ccc2O[C@H]1CN(C)S(=O)(=O)c1ccc(Cl)cc1`, the delta Cp (YB-1 minus CDIP) was -0.43 (inactive).

For the compound `CCC/C=C/C(=O)OC1C(O)C23C(O)OC4(CCC5C6(C)CCC(OC7OC(C(=O)O)C(O)C(OC8OC(CO)C(O)C(O)C8OC8OC(C)C(O)C(O)C8OC8OCC(O)C(O)C8O)C7OC7OC(CO)C(O)C(O)C7O)C(C)(C)C6CCC5(C)C4(C)CC2OC(C)=O)C3CC1(C)C` (stereo unspecified), the delta Cp (YB-1 minus CDIP) was 3.51 (active).

For `C/C(=C\CC[C@H](CO)[C@@H]1CC[C@]2(C)C3=C(CC[C@@]12C)[C@@]1(C)CCC(=O)C(C)(C)C1CC3)C(=O)O` (stereo partly specified), the delta Cp (YB-1 minus CDIP) was -0.0322 (inactive).

Regarding `O=C1C2CC3CC1CC(C(=O)O)(C3)C2`, the delta Cp (YB-1 minus CDIP) is 0.106 (inactive).

For the compound `C[C@H]1CN([C@@H](C)CO)C(=O)c2cc(NC(=O)NC3CCCCC3)ccc2O[C@@H]1CN(C)S(=O)(=O)c1cccs1`, the delta Cp (YB-1 minus CDIP) was 0.092 (inactive).

Consider `COc1ccc(S(=O)(=O)N(C)C[C@@H]2Oc3ccc(NC(=O)CCC(F)(F)F)cc3C(=O)N([C@@H](C)CO)C[C@@H]2C)cc1`, for which the delta Cp (YB-1 minus CDIP) is -0.166 (inactive).

`Cc1ncc(CO)c(/C=N/NC(=O)c2ccc(C(=O)NO)cc2)c1O`: the delta Cp (YB-1 minus CDIP) was 0.181 (inactive).

Take `COc1ccc(CN(C)C[C@H]2Oc3ccc(NC(=O)Cn4cnnn4)cc3CC(=O)N([C@@H](C)CO)C[C@@H]2C)cc1`: the delta Cp (YB-1 minus CDIP) was -0.171 (inactive).

Consider `C[C@H](CO)N1C[C@H](C)[C@H](CN(C)CC2CCCCC2)Oc2ccc(NC(=O)CCCCCC(=O)Nc3ccccc3N)cc2CC1=O`, for which the delta Cp (YB-1 minus CDIP) was -0.217 (inactive).

For the compound `O=C(O)CCCCCCC(=O)NN=C1CCCCCC1`, the delta Cp (YB-1 minus CDIP) is -0.0992 (inactive).

On to `COc1ccc(CN(C)C[C@H]2Oc3c(NS(=O)(=O)c4ccccc4)cccc3C(=O)N([C@H](C)CO)C[C@@H]2C)cc1`, for which the delta Cp (YB-1 minus CDIP) is 0.263 (inactive).

As for `COc1cccc(NC(=O)N(C)C[C@@H]2OCc3cn(nn3)CCCC(=O)N([C@@H](C)CO)C[C@H]2C)c1`, the delta Cp (YB-1 minus CDIP) is 0.0991 (inactive).

As to `Cc1noc(C)c1NC(=O)Nc1ccc2c(c1)C(=O)N([C@H](C)CO)C[C@H](C)[C@H](CN(C)Cc1ccncc1)OCCCC[C@@H](C)O2`, the delta Cp (YB-1 minus CDIP) was -0.384 (inactive).

For `C/C=C(/C)C(=O)O[C@H]1CC(C)(C)C[C@H]2C3=CCC4[C@@]5(C)CC[C@H](O[C@@H]6O[C@H](C(=O)O)[C@@H](O[C@@H]7O[C@H](CO)[C@H](O)[C@H](O)[C@H]7O[C@@H]7O[C@H](CO)[C@@H](O)[C@H](O)[C@H]7O)[C@H](O)[C@H]6O[C@@H]6O[C@@H](C)[C@H](O)[C@@H](O)[C@H]6O)C(C)(C)C5CC[C@@]4(C)[C@]3(C)[C@@H](O)[C@@H](O)[C@@]12CO` (stereo partly specified), the delta Cp (YB-1 minus CDIP) was 10.3 (active).

For `COc1ccc2nc3c(nc2c1)C(=O)c1ccccc1C3=O`, the delta Cp (YB-1 minus CDIP) is 0.188 (inactive).

As for `O=C(N/N=C/c1ccc([N+](=O)[O-])s1)c1ccccc1O`, the delta Cp (YB-1 minus CDIP) was 0.165 (inactive).

With `O=C(N/N=C/[C@H](O)[C@@H](O)[C@H](O)[C@H](O)CO)c1ccccc1O`, the delta Cp (YB-1 minus CDIP) is 0.111 (inactive).

Turning to `Cc1noc(C)c1S(=O)(=O)Nc1ccc2c(c1)C(=O)N([C@@H](C)CO)C[C@H](C)[C@H](CN(C)C(=O)Nc1ccc(C(F)(F)F)cc1)O2`, the delta Cp (YB-1 minus CDIP) is -0.372 (inactive).

Consider `CC1(C)CC[C@]2(C(=O)O)CC[C@]3(C)C(=CCC4[C@@]5(C)CC[C@H](OC6O[C@H](CO)[C@@H](O)[C@H](O[C@@H]7O[C@H](CO)[C@@H](O)[C@H](O)[C@H]7O)[C@H]6O)C(C)(C)C5CC[C@]43C)[C@@H]2C1` (stereo partly specified), for which the delta Cp (YB-1 minus CDIP) was -0.209 (inactive).

For the compound `COc1ccc(NC(=O)N(C)C[C@H]2Oc3ccc(NC(=O)Nc4ccc5c(c4)OCO5)cc3C(=O)N([C@H](C)CO)C[C@H]2C)cc1`, the delta Cp (YB-1 minus CDIP) is 0.191 (inactive).

Regarding `O=C(O)CCCCCCC(=O)N/N=C/c1cccs1`, the delta Cp (YB-1 minus CDIP) is -0.0775 (inactive).

Consider `COc1cc([C@H](Cc2ccccc2)NC(C)=O)oc(=O)c1`, for which the delta Cp (YB-1 minus CDIP) is 7.24 (active).

Turning to `C[C@@H]1CN([C@H](C)CO)C(=O)c2cc(NC(=O)Cc3ccccc3)ccc2O[C@@H]1CN(C)CC1CCCCC1`, the delta Cp (YB-1 minus CDIP) is -0.0442 (inactive).

Consider `CC1(C)CC[C@]2(C(=O)O[C@@H]3O[C@H](CO)[C@@H](O)[C@H](O)[C@H]3O)CC[C@]3(C)C(=CCC4[C@@]5(C)CC[C@H](O[C@@H]6O[C@H](C(=O)O)[C@@H](O[C@@H]7OC[C@H](O)[C@H](O)[C@H]7O)[C@H](O)[C@H]6O)C(C)(C)C5CC[C@]43C)C2C1` (stereo partly specified), for which the delta Cp (YB-1 minus CDIP) is 0.0826 (inactive).

As for `[N-]=[N+]=Nc1ccccc1C[C@@]1(C(=O)NCc2ccccc2)N=C(c2ccc(OCCCO)cc2)O[C@@H]1c1ccccc1`, the delta Cp (YB-1 minus CDIP) was -0.629 (inactive).

As to `COCCOC(=O)N1C(=O)[C@@]2(c3cc(C#CCC(C(=O)OC)C(=O)OC)ccc31)[C@H](c1ccc(OCCO)cc1)N1[C@H](c3ccccc3)[C@H](c3ccccc3)OC(=O)[C@H]1[C@@H]2C(N)=O`, the delta Cp (YB-1 minus CDIP) was -0.585 (inactive).

As for `C[C@H](CO)N1C[C@H](C)[C@H](CN(C)CC2CC2)Oc2ccc(NS(=O)(=O)c3ccccc3)cc2CC1=O`, the delta Cp (YB-1 minus CDIP) is -0.128 (inactive).

Consider `CC1OC(OC2C(OC3C(O[C@H]4CC[C@@]5(C)C(CC[C@]6(C)C5CC=C5[C@@H]7CC(C)(C)C[C@@H](O)[C@]7(C)CC[C@]56C)C4(C)C)OC(C(=O)O)C(O)C3O)OC(CO)C(O)C2O)C(O)C(O)C1O` (stereo partly specified), for which the delta Cp (YB-1 minus CDIP) is 0.299 (inactive).

On to `C[C@H]1CN([C@@H](C)CO)C(=O)c2cccc(NC(=O)c3cnccn3)c2O[C@H]1CN(C)S(=O)(=O)c1cn(C)cn1`, for which the delta Cp (YB-1 minus CDIP) is -0.0985 (inactive).

As for `CC1=COC(O[C@@H]2O[C@H](CO)[C@@H](O)[C@H](O)[C@H]2O)C2C1CC(O)C2CO` (stereo partly specified), the delta Cp (YB-1 minus CDIP) is -0.367 (inactive).

Regarding `C[C@H]1CN([C@@H](C)CO)C(=O)c2cc(NC(=O)CCC(F)(F)F)ccc2O[C@H]1CN(C)Cc1ccc(C(=O)O)cc1`, the delta Cp (YB-1 minus CDIP) was -0.0494 (inactive).
